# Data reported in PubChem BioAssay (NCI).
# Compounds without any hit were thinned out: in the full panel of roughly 79,000, 15% have a hit. Values without a mark were called inactive. Calls of active or inactive are those of the source. Rule as the data show it: active = growth inhibition above about 70%; inactive = the rest.
# Assays:
# [1] = NCI Yeast Anticancer Drug Screen. Data for the rad52 strain (AID 147);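 also: 0% = growth of vehicle-treated control cultures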; conditions: S. cerevisiae rad52 mutant growth inhibition, active compounds read high
# Method in brief: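 Inhibition of yeast growth, referenced to vehicle controls, was the measured output for a strain with defective DNA damage repair.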
# [2] = NCI Yeast Anticancer Drug Screen. Data for the wt1 strain (AID 149);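 also: 0% = growth of vehicle-treated wt1 cultures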; conditions: S. cerevisiae wt1 strain (SPY 50644) growth inhibition, active compounds read high
# Method in brief: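 Vehicle-normalised growth inhibition; strain wt1; compound exposure.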
# [3] = NCI Yeast Anticancer Drug Screen. Data for the rad50EPP+ strain (AID 151);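 also: 0% = growth of vehicle-treated control cultures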; conditions: S. cerevisiae rad50 mutant strain, active compounds read high
# Method in brief: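 Genetically defined yeast (rad50EPP+, DNA damage repair alteration) is grown with compound, and inhibition of growth is expressed relative to vehicle-treated controls.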
# [4] = NCI Yeast Anticancer Drug Screen. Data for the mgt1 strain (AID 153); conditions: S. cerevisiae mgt1 mutant growth inhibition, active compounds read high
# Method in brief: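 In the mgt1 strain, test compounds were added and growth inhibition was determined relative to vehicle-treated controls.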
# [5] = NCI Yeast Anticancer Drug Screen. Data for the rad50 strain (AID 155);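 also: 0% = growth of vehicle-only cultures of the same strain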; conditions: S. cerevisiae rad50 strain growth inhibition, active compounds read high
# Method in brief: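 A DNA repair-deficient yeast mutant serves as the test organism; compound-induced growth inhibition is calculated against vehicle-treated cells.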
# [6] = NCI Yeast Anticancer Drug Screen. Data for the mec2-1 strain (AID 157); conditions: S. cerevisiae mec2-1 strain, active compounds read high
# Method in brief: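 Each compound was tested on mec2-1 yeast, a strain altered in DNA damage repair or cell cycle control. Growth inhibition is reported relative to vehicle.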
# [7] = NCI Yeast Anticancer Drug Screen. Data for the rad14 strain (AID 159);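 also: 0% = growth of vehicle-treated control cultures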; conditions: S. cerevisiae rad14 strain growth inhibition, active compounds read high
# Method in brief: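 Vehicle-treated cultures served as the baseline for growth inhibition of a DNA repair-mutant yeast strain exposed to each compound.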
# [8] = NCI Yeast Anticancer Drug Screen. Data for the sgs1 mgt1 strain (AID 161);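 also: 0% = growth of cultures given vehicle only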; conditions: S. cerevisiae sgs1 mgt1 strain, active compounds read high
# Method in brief: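 Mutant yeast exposed to compound; growth scored against vehicle-only wells.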
# [9] = NCI Yeast Anticancer Drug Screen. Data for the CLN2oe strain (AID 163);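 also: 0% = growth of vehicle-only control cultures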; conditions: S. cerevisiae CLN2oe strain, active compounds read high
# Method in brief: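 First, the altered yeast strain was treated with each compound; second, its growth was measured; finally, inhibition was derived by comparison with vehicle controls.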
# [10] = NCI Yeast Anticancer Drug Screen. Data for the cln2 rad14 strain (AID 165);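 also: 0% = growth equal to vehicle treated cultures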; conditions: S. cerevisiae cln2 rad14 strain, active compounds read high
# Method in brief: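 Test compounds were added to cln2 rad14 yeast cultures; inhibition of growth was then determined by comparison with vehicle treatment.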
# [11] = NCI Yeast Anticancer Drug Screen. Data for the bub3 strain (AID 167); conditions: S. cerevisiae bub3 mutant strain, active compounds read high
# Method in brief: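 Inhibition values come from growth of compound-treated mutant yeast normalised to vehicle-treated controls.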
# [12] = NCI Yeast Anticancer Drug Screen. Data for the wt2 strain (AID 169);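 also: 0% = growth of vehicle-treated yeast cultures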; conditions: S. cerevisiae wt2 strain growth inhibition, active compounds read high
# Method in brief: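 The panel's yeast strains carry defined changes in DNA repair or cell cycle genes. Each strain is grown with compound, and growth loss is scored relative to vehicle.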
# [13] = NCI Yeast Anticancer Drug Screen. Data for the mlh1 strain (AID 171);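 also: 0% = growth of vehicle-treated control cultures of the same strain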; conditions: S. cerevisiae mlh1 strain growth inhibition, active compounds read high
# Method in brief: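 Inhibition values reflect reduced yeast growth in the presence of compound, referenced to vehicle controls, using a strain chosen for its alteration in DNA repair or cell cycle control.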
# [14] = NCI Yeast Anticancer Drug Screen. Data for the sgs1 strain (AID 173);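 also: 0% = growth of vehicle-only control cultures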; conditions: S. cerevisiae sgs1 mutant, active compounds read high
# Method in brief: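 Vehicle-treated cultures served as reference for growth inhibition of a yeast strain altered in DNA damage repair or cell cycle control after compound exposure.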
# [15] = NCI Yeast Anticancer Drug Screen. Data for the mlh1 rad18 strain (AID 175); conditions: S. cerevisiae mlh1 rad18 strain growth inhibition, active compounds read high
# Method in brief: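 Inhibition values reflect reduced growth of mutant yeast versus vehicle-treated controls following compound exposure; the mutations affect DNA damage repair.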
# [16] = NCI Yeast Anticancer Drug Screen. Data for the rad18 strain (AID 177); conditions: S. cerevisiae rad18 mutant growth inhibition, active compounds read high
# Method in brief: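 Steps: expose repair-mutant yeast to compound; measure growth; express as inhibition relative to vehicle control.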
# [17] = at 5.0 µM (retest, dose inferred, filed as 0.5)
# [18] = at 50.0 µM (retest, dose inferred, filed as 5.0)
smiles,measurement,setting,value
O=C1C2C=CC1C1C(=O)OC(=O)C21 (stereo not drawn),growth inhibition,[1]; at 1.2 µM,-18%
same,growth inhibition,[1]; at 3.7 µM,-15%
same,growth inhibition,[1]; at 11.0 µM,-8%
same,growth inhibition,[1]; at 33.0 µM,-14%
same,growth inhibition,[1]; at 100.0 µM,-24%
same,growth inhibition,[2]; at 1.2 µM,-50%
same,growth inhibition,[2]; at 3.7 µM,-45%
same,growth inhibition,[2]; at 11.0 µM,-45%
same,growth inhibition,[2]; at 33.0 µM,-52%
same,growth inhibition,[2]; at 100.0 µM,-51%
same,growth inhibition,[3]; at 1.2 µM,-17%
same,growth inhibition,[3]; at 3.7 µM,-21%
same,growth inhibition,[3]; at 11.0 µM,-20%
same,growth inhibition,[3]; at 33.0 µM,-11%
same,growth inhibition,[3]; at 100.0 µM,-45%
same,growth inhibition,[4]; at 1.2 µM,-29%
same,growth inhibition,[4]; at 3.7 µM,-13%
same,growth inhibition,[4]; at 11.0 µM,-6%
same,growth inhibition,[4]; at 33.0 µM,-17%
same,growth inhibition,[4]; at 100.0 µM,-28%
same,growth inhibition,[5]; at 1.2 µM,-3%
same,growth inhibition,[5]; at 3.7 µM,-2%
same,growth inhibition,[5]; [17],49%
same,growth inhibition,[5]; at 11.0 µM,16%
same,growth inhibition,[5]; at 33.0 µM,13%
same,growth inhibition,[5]; [18],77% (active)
same,growth inhibition,[5]; at 50.0 µM,83.2% (active)
same,growth inhibition,[5]; at 100.0 µM,-2%
same,growth inhibition,[6]; at 1.2 µM,-54%
same,growth inhibition,[6]; at 3.7 µM,-52%
same,growth inhibition,[6]; [17],48%
same,growth inhibition,[6]; at 11.0 µM,-44%
same,growth inhibition,[6]; at 33.0 µM,-51%
same,growth inhibition,[6]; [18],58%
same,growth inhibition,[6]; at 50.0 µM,90.8% (active)
same,growth inhibition,[6]; at 100.0 µM,-45%
same,growth inhibition,[7]; at 1.2 µM,-57%
same,growth inhibition,[7]; at 3.7 µM,-44%
same,growth inhibition,[7]; at 11.0 µM,-48%
same,growth inhibition,[7]; at 33.0 µM,-48%
same,growth inhibition,[7]; at 100.0 µM,-43%
same,growth inhibition,[8]; [17],1%
same,growth inhibition,[8]; [18],-6%
same,growth inhibition,[8]; at 50.0 µM,89.2% (active)
same,growth inhibition,[9]; at 1.2 µM,-8%
same,growth inhibition,[9]; at 3.7 µM,-6%
same,growth inhibition,[9]; at 11.0 µM,-24%
same,growth inhibition,[9]; at 33.0 µM,-27%
same,growth inhibition,[9]; at 100.0 µM,-25%
same,growth inhibition,[10]; [17],61%
same,growth inhibition,[10]; [18],25%
same,growth inhibition,[10]; at 50.0 µM,91.8% (active)
same,growth inhibition,[11]; at 1.2 µM,-19%
same,growth inhibition,[11]; at 3.7 µM,-10%
same,growth inhibition,[11]; [17],33%
same,growth inhibition,[11]; at 11.0 µM,-22%
same,growth inhibition,[11]; at 33.0 µM,-7%
same,growth inhibition,[11]; [18],14%
same,growth inhibition,[11]; at 50.0 µM,89.8% (active)
same,growth inhibition,[11]; at 100.0 µM,-23%
same,growth inhibition,[12]; at 1.2 µM,-25%
same,growth inhibition,[12]; at 3.7 µM,-9%
same,growth inhibition,[12]; at 11.0 µM,-35%
same,growth inhibition,[12]; at 33.0 µM,-32%
same,growth inhibition,[12]; at 100.0 µM,-34%
same,growth inhibition,[13]; at 1.2 µM,-45%
same,growth inhibition,[13]; at 3.7 µM,-53%
same,growth inhibition,[13]; at 11.0 µM,-39%
same,growth inhibition,[13]; at 33.0 µM,-64%
same,growth inhibition,[13]; at 100.0 µM,-55%
same,growth inhibition,[14]; at 1.2 µM,-28%
same,growth inhibition,[14]; at 3.7 µM,-31%
same,growth inhibition,[14]; at 11.0 µM,-34%
same,growth inhibition,[14]; at 33.0 µM,-20%
same,growth inhibition,[14]; at 100.0 µM,-39%
same,growth inhibition,[15]; [17],53%
same,growth inhibition,[15]; [18],41%
same,growth inhibition,[15]; at 50.0 µM,82.9% (active)
same,growth inhibition,[16]; at 1.2 µM,-23%
same,growth inhibition,[16]; at 3.7 µM,-2%
same,growth inhibition,[16]; at 11.0 µM,3%
same,growth inhibition,[16]; at 33.0 µM,-28%
same,growth inhibition,[16]; at 100.0 µM,-10%
